# Experimental data from the supplement of paper PMC12282887.
# ± gives the standard deviation of the averaged measurements.
# System: E. coli BW25113 marRABp lux reporter
# Assay: promoter activity interaction Z-score (Lux/OD deviation from empty-vector control); higher = stronger promoter induction by the compound
# Protocol: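 E. coli BW25113 (wild type or ΔmarA/ΔsoxS/Δrob) carrying pTU175 luxCDABE promoter reporters was grown in LB in 384-well plates at 37°C with each of 94 compounds at 4 two-fold concentrations, in biological duplicates. Luminescence and OD600 were read every 30 min for 12 h and integrated as AUC over 8 h (0-8 h WT, 1-9 h mutants). Lux AUC was divided by OD AUC; the interaction score is the residual of a Huber robust fit of each promoter against the empty-vector control, then Z-transformed per promoter.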
compound,measurement,setting,value
C[C@@H](O)[C@H]1C(=O)N2C(C(=O)O)=C(SCCNC=N)C[C@H]12 [Imipenem],promoter activity interaction Z-score,"0.02 µg/ml, genetic background: wild type",0.316 ± 0.21
same,promoter activity interaction Z-score,"0.02 µg/ml, genetic background: ΔmarA",0.592 ± 0.32
same,promoter activity interaction Z-score,"0.02 µg/ml, genetic background: Δrob",0.0424 ± 0.11
same,promoter activity interaction Z-score,"0.02 µg/ml, genetic background: ΔsoxS",0.106 ± 0.074
same,promoter activity interaction Z-score,"0.04 µg/ml, genetic background: wild type",0.381 ± 0.44
same,promoter activity interaction Z-score,"0.04 µg/ml, genetic background: ΔmarA",0.269 ± 0.79
same,promoter activity interaction Z-score,"0.04 µg/ml, genetic background: Δrob",-0.0178 ± 0.16
same,promoter activity interaction Z-score,"0.04 µg/ml, genetic background: ΔsoxS",0.0651 ± 0.041
same,promoter activity interaction Z-score,"0.079 µg/ml, genetic background: wild type",0.087 ± 0.15
same,promoter activity interaction Z-score,"0.079 µg/ml, genetic background: ΔmarA",-0.0931 ± 0.047
same,promoter activity interaction Z-score,"0.079 µg/ml, genetic background: Δrob",0.0397 ± 0.03
same,promoter activity interaction Z-score,"0.079 µg/ml, genetic background: ΔsoxS",0.0374 ± 0.049
same,promoter activity interaction Z-score,"0.16 µg/ml, genetic background: wild type",0.129 ± 0.28
same,promoter activity interaction Z-score,"0.16 µg/ml, genetic background: ΔmarA",-0.0426 ± 0.31
same,promoter activity interaction Z-score,"0.16 µg/ml, genetic background: Δrob",-0.0898 ± 0.17
same,promoter activity interaction Z-score,"0.16 µg/ml, genetic background: ΔsoxS",0.217 ± 0.23
CCN1CCN(C(=O)N[C@@H](C(=O)N[C@@H]2C(=O)N3[C@@H]2SC(C)(C)[C@@H]3C(=O)O)c2ccccc2)C(=O)C1=O [Piperacillin],promoter activity interaction Z-score,"0.034 µg/ml, genetic background: wild type",-0.259 ± 0.22
same,promoter activity interaction Z-score,"0.034 µg/ml, genetic background: ΔmarA",-0.115 ± 0.2
same,promoter activity interaction Z-score,"0.034 µg/ml, genetic background: Δrob",-0.137 ± 0.032
same,promoter activity interaction Z-score,"0.034 µg/ml, genetic background: ΔsoxS",-0.285 ± 0.24
same,promoter activity interaction Z-score,"0.067 µg/ml, genetic background: wild type",0.0282 ± 0.023
same,promoter activity interaction Z-score,"0.067 µg/ml, genetic background: ΔmarA",-0.147 ± 0.33
same,promoter activity interaction Z-score,"0.067 µg/ml, genetic background: Δrob",-0.102 ± 0.11
same,promoter activity interaction Z-score,"0.067 µg/ml, genetic background: ΔsoxS",-0.225 ± 0.29
same,promoter activity interaction Z-score,"0.13 µg/ml, genetic background: wild type",-0.0179 ± 0.059
same,promoter activity interaction Z-score,"0.13 µg/ml, genetic background: ΔmarA",-0.0535 ± 0.27
same,promoter activity interaction Z-score,"0.13 µg/ml, genetic background: Δrob",-0.134 ± 0.096
same,promoter activity interaction Z-score,"0.13 µg/ml, genetic background: ΔsoxS",-0.159 ± 0.072
same,promoter activity interaction Z-score,"0.27 µg/ml, genetic background: wild type",-0.12 ± 0.057
same,promoter activity interaction Z-score,"0.27 µg/ml, genetic background: ΔmarA",-0.117 ± 0.15
same,promoter activity interaction Z-score,"0.27 µg/ml, genetic background: Δrob",-0.0506 ± 0.1
same,promoter activity interaction Z-score,"0.27 µg/ml, genetic background: ΔsoxS",-0.145 ± 0.44
CC[C@H]1OC(=O)[C@H](C)[C@@H](O[C@H]2C[C@@](C)(OC)[C@@H](O)[C@H](C)O2)[C@H](C)[C@@H](O[C@@H]2O[C@H](C)C[C@H](N(C)C)[C@H]2O)[C@](C)(OC)C[C@@H](C)C(=O)[C@H](C)[C@@H](O)[C@]1(C)O [Clarithromycin],promoter activity interaction Z-score,"3.7 µg/ml, genetic background: wild type",2.9 ± 0.24
same,promoter activity interaction Z-score,"3.7 µg/ml, genetic background: ΔmarA",2.02 ± 0.13
same,promoter activity interaction Z-score,"3.7 µg/ml, genetic background: Δrob",1.54 ± 0.29
same,promoter activity interaction Z-score,"3.7 µg/ml, genetic background: ΔsoxS",2.44 ± 1
same,promoter activity interaction Z-score,"7.5 µg/ml, genetic background: wild type",3.84 ± 0.18
same,promoter activity interaction Z-score,"7.5 µg/ml, genetic background: ΔmarA",2.58 ± 0.055
same,promoter activity interaction Z-score,"7.5 µg/ml, genetic background: Δrob",2.57 ± 1.6
same,promoter activity interaction Z-score,"7.5 µg/ml, genetic background: ΔsoxS",4.77 ± 2.4
same,promoter activity interaction Z-score,"15 µg/ml, genetic background: wild type",2.6 ± 3
same,promoter activity interaction Z-score,"15 µg/ml, genetic background: ΔmarA",3.84
same,promoter activity interaction Z-score,"15 µg/ml, genetic background: Δrob",4.65 ± 1.9
same,promoter activity interaction Z-score,"15 µg/ml, genetic background: ΔsoxS",7.29 ± 0.54
